# According to PubChem BioAssay (NCI):
# Compounds without any hit were thinned out: in the full panel of roughly 83,000, 20% have a hit.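 Treatment: one concentration, 48 hours, 96-well format. Scoring: percent growth, with anything below 10 considered active.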 Values without a mark were called inactive. Activity calls are given as the source filed them.
# What was measured:
# Assay in all cases: NCI-60 one-dose screen, 48 h (100 = growth as untreated, 0 = no growth, -100 = all killed)
# Settings in all cases: 10 µM unless noted
# NCI-H23 lung = test system: NCI-H23 lung
# NCI-H226 lung = test system: NCI-H226 lung
# NCI-H322M lung = test system: NCI-H322M lung
# HOP-62 NSCLC = test system: HOP-62 NSCLC
# NCI-H460 lung = test system: NCI-H460 lung
# HOP-92 NSCLC = test system: HOP-92 NSCLC
# NCI-H522 lung = test system: NCI-H522 lung
# A549/ATCC NSCLC = test system: A549/ATCC NSCLC
# 786-0 renal = test system: 786-0 renal
# COLO 205 colon = test system: COLO 205 colon
# DU-145 prostate = test system: DU-145 prostate
# K-562 leukemia = test system: K-562 leukemia
# MALME-3M melanoma = test system: MALME-3M melanoma
# MDA-MB-231 breast = test system: MDA-MB-231 breast
# RXF 393 renal = test system: RXF 393 renal
# SF-268 CNS = test system: SF-268 CNS
# SF-295 CNS = test system: SF-295 CNS
# SF-539 CNS = test system: SF-539 CNS
# UACC-257 melanoma = test system: UACC-257 melanoma
# M14 melanoma = test system: M14 melanoma
Compound,growth (NCI-H23 lung),growth (NCI-H226 lung),growth (NCI-H322M lung),growth (HOP-62 NSCLC),growth (NCI-H460 lung),growth (HOP-92 NSCLC),growth (NCI-H522 lung),growth (A549/ATCC NSCLC),growth (786-0 renal),growth (COLO 205 colon),growth (DU-145 prostate),growth (K-562 leukemia),growth (MALME-3M melanoma),growth (MDA-MB-231 breast),growth (RXF 393 renal),growth (SF-268 CNS),growth (SF-295 CNS),growth (SF-539 CNS),growth (UACC-257 melanoma),growth (M14 melanoma)
COC(=O)[C@H](CC(C)C)NC(=O)NC(=O)NC(=O)CI,73.5%,98.5%,98.2%,92.8%,85.9%,-60.6% (active),-79.2% (active),98.2%,-73.5% (active),-31.4% (active),109%,2.16% (active),-57% (active),33.4%,64.1%,85%,88.8%,77.2%,98.2%,63.5%
Cc1ccc(-c2cc(-c3ccc(C)cc3)nc(NCCNc3ccnc4cc(Cl)ccc34)n2)cc1,-12% (active),-59.2% (active),14.9%,-7.66% (active),-68.8% (active),-33.9% (active),-63.6% (active),-56.5% (active),-91.4% (active),-85.8% (active),-26.4% (active),-14.4% (active),-81.4% (active),-89.1% (active),-70.4% (active),-21.9% (active),-76.3% (active),-80.6% (active),-60.9% (active),-88.8% (active)
CC1=CCc2ccccc21,97.6%,95.3%,91.3%,101%,99.8%,82%,90.5%,97.1%,103%,105%,111%,94.1%,101%,94.5%,111%,110%,101%,112%,105%,105%
CC(C)c1ccc(/C=N/N=C(N)N)cc1,80.7%,93.2%,106%,84.3%,91.1%,24.1%,66.7%,88.8%,93.4%,59.8%,98.9%,19.9%,88.4%,89.3%,89.4%,88.5%,67%,91.8%,77%,84.9%
O=c1cc(-c2ccccc2)oc2c(O)c(O)ccc12,57.6%,85.5%,79%,52.7%,17.3%,7.46% (active),43.6%,55.5%,65%,90.7%,68.4%,63.9%,87.2%,71%,72.9%,67.6%,64.5%,53.1%,85.3%,58.8%
CC(C)(C)c1cc(C(=O)Nc2ccc(C(=O)NCCN)cc2)cc(C(C)(C)C)c1,85%,84.2%,58.3%,67%,3.53% (active),26.1%,40.3%,39.3%,32.2%,-77.7% (active),40.5%,-42.5% (active),15.1%,-43.7% (active),19.5%,57%,36.4%,-52.8% (active),68.6%,-71% (active)
Cc1cc(C)c(O)c(CNCCCNCc2cc(C)cc(C)c2O)c1,81.7%,91.4%,45.7%,74.9%,40.7%,40.5%,42.4%,78.8%,80%,9.05% (active),87.8%,15.3%,-65.9% (active),35.8%,47.9%,74.7%,30.3%,-11.8% (active),4.87% (active),-65.8% (active)
O=[N+]([O-])c1cc([N+](=O)[O-])c(C(F)(F)F)cc1NN=C(c1ccc(O)cc1)c1ccc(O)cc1,-15.7% (active),78.6%,113%,-55.4% (active),-37.8% (active),108%,-61.5% (active),-60.4% (active),-27.5% (active),-11% (active),114%,103%,117%,83.2%,-57.8% (active),88%,110%,-64.7% (active),-61% (active),-47.8% (active)
O=[N+]([O-])c1ccc(O)c(-c2nc3ccccc3s2)c1,47.3%,83.7%,90.7%,88.8%,63.2%,-5.6% (active),58.6%,84.2%,73.8%,103%,86.8%,52.7%,44.7%,75.3%,107%,76.1%,53.9%,99%,83.5%,83.2%
O=S(=O)(/N=c1/n(-c2ccccc2)nc2n1CCN2C1=NCCN1)c1ccc(-c2ccccc2)cc1,101%,101%,104%,99.1%,94.8%,82.3%,106%,90.1%,89%,109%,108%,88.6%,112%,86.2%,87.9%,91.7%,97.7%,93.1%,103%,106%
C=C(CN=[N+]=[N-])[C@@H]1CC[C@]2(C)[C@H](CC[C@@H]3[C@H]4[C@H]5OC(=O)[C@@]4(CCC5(C)C)CC[C@]32C)[C@@]1(C)CCC#N,82.2% [100 µM],83.1% [100 µM],96.9% [100 µM],90.9% [100 µM],73.5% [100 µM],65% [100 µM],70.2% [100 µM],78.6% [100 µM],87.9% [100 µM],100% [100 µM],98.2% [100 µM],45.6% [100 µM],90.1% [100 µM],48.9% [100 µM],108% [100 µM],92.9% [100 µM],96.7% [100 µM],88% [100 µM],77.2% [100 µM],69.1% [100 µM]
C=C(C)[C@@H]1CC[C@]2(c3ncc(C)o3)CC[C@]3(C)[C@H](CC[C@@H]4[C@@](C)(CCC#N)[C@H](C(=C)C)CC[C@]43C)[C@@H]12,-68.1% [100 µM] (active),-55.2% [100 µM] (active),-83.5% [100 µM] (active),-86.1% [100 µM] (active),-71.4% [100 µM] (active),-85.7% [100 µM] (active),-85.4% [100 µM] (active),-84.8% [100 µM] (active),-85.6% [100 µM] (active),-82% [100 µM] (active),-76.4% [100 µM] (active),4.09% [100 µM] (active),-87.5% [100 µM] (active),-96.1% [100 µM] (active),-83.6% [100 µM] (active),-66.2% [100 µM] (active),-81.7% [100 µM] (active),-94.3% [100 µM] (active),-80.5% [100 µM] (active),-68.4% [100 µM] (active)
COc1cc(/C=C/C(=O)/C=C/c2ccc(-n3ccnc3)cc2)ccc1O,60.6%,77.9%,94.8%,97.9%,76.4%,85.2%,89.5%,69.3%,107%,52.4%,54.4%,7.93% (active),79.3%,63.7%,26.8%,54.8%,75.2%,-0.198% (active),84.7%,104%
COc1cc2c(cc1OCCCN1CCN(CCCOc3cc4c(cc3OC)C(=O)N3C[C@H](F)C[C@H]3C=N4)CC1)N=C[C@@H]1C[C@@H](F)CN1C2=O,10.5%,17.2%,-23.6% (active),27.6%,1.24% (active),-6.06% (active),-48.8% (active),6.52% (active),12.4%,-47.1% (active),-19.9% (active),2.13% (active),-75.7% (active),18.8%,-52.1% (active),9.5% (active),13.8%,-68.4% (active),20.8%,-7.96% (active)
CC1(C)CC(=O)c2c(ccc(C(=O)C[C@@H](N)CO)c2N)O1,45.9%,27.5%,5.96% (active),2.01% (active),4.1% (active),82.7%,20.1%,15.3%,66.7%,17.9%,18.2%,25.9%,51.2%,20.4%,16.6%,14.9%,21.2%,-3.9% (active),16.6%,-37.5% (active)
COc1ccc(C(=O)/C=C/c2ccccn2)c(O)c1,85.4%,98%,95.3%,87.5%,89.7%,78.6%,69.4%,94%,79.6%,103%,45.1%,41.9%,88.2%,82.4%,56.2%,90.5%,97.1%,49.4%,100%,86.6%
CCC(C)[C@H](NC(=O)NC(=O)NC(=O)CI)C(=O)OC (stereo not given in full),82.3%,86.7%,106%,87.9%,95.6%,-34.4% (active),-86.5% (active),91.9%,-50.3% (active),10.8%,108%,6.27% (active),-44.9% (active),46.8%,85.3%,94.3%,89.4%,91.5%,85%,71.2%
NS(=O)(=O)c1ccc(CCN2C(=O)/C(=C\c3ccccc3)C=C2c2ccc(Cl)cc2)cc1,104%,102%,89.8%,95.5%,99.3%,76.3%,91.8%,99.1%,96.4%,115%,115%,94.8%,95.1%,86.2%,91%,90.6%,100%,99.9%,104%,99%
Cc1cc[n+](CCCCCCCCCC[n+]2ccc(C)cc2)cc1,68.8%,68.3%,109%,87.7%,98.7%,99.8%,91.6%,73.3%,97.5%,103%,93.7%,79.8%,113%,105%,127%,93.4%,73.1%,99.2%,106%,97.7%
CCCCCN(CCCCC)CCCCCCCCN1CCCc2ccccc21,76%,97.6%,89.9%,109%,96%,88%,34.6%,95.8%,96.6%,88.5%,101%,7.49% (active),99.2%,90.9%,115%,86.9%,80.1%,107%,95.2%,89.8%
Cc1cc(C)c(S(=O)(=O)/N=c2/n(-c3ccccc3)nc3n2CCN3C2=NCCN2)c(C)c1,86.7%,89%,87.1%,86.8%,71.8%,63.9%,103%,79.9%,89.1%,-28.9% (active),98%,38.9%,50.7%,67.7%,54.9%,81.4%,95.8%,88.8%,92%,98.9%
Nc1cc(N)c(N=Nc2ccc(S(=O)(=O)O)cc2)cc1N=Nc1ccc(-c2ccc(N=Nc3ccc(O)c(C(=O)O)c3)cc2)cc1,95.7%,92.2%,101%,98.8%,105%,108%,98.2%,101%,105%,109%,111%,108%,93.2%,100%,124%,104%,103%,100%,101%,99.8%
CC(C)(C)c1cc(C(=O)Nc2ccccc2C(=O)NCCN)cc(C(C)(C)C)c1,79.9%,78.3%,21.9%,67.8%,-55.2% (active),19.6%,16.1%,7.64% (active),-35.7% (active),-76.6% (active),15.8%,-11.2% (active),47.7%,-69.4% (active),-89.3% (active),57.5%,-69.4% (active),63.4%,63.2%,-73.9% (active)
